Source: PubChem BioAssay (EPA / NIEHS)
Active and inactive are the calls of the source. How the source made its calls: active means hit-call score of the fitted dose curve at least 0.9, where 1 is the maximum; inactive means score below 0.9.

Tests used:
[1] = read-out: Monokine induced gamma interferon (MIG), CXCL9 (gene 4283); assay: BSK_hDFCGF_MIG: BioMAP Diversity Plus: hDFCGF Assay for Monokine induced gamma interferon (MIG) Biomarker Activity (AID 2283063); conditions: primary human foreskin fibroblasts; actives raise or lower the signal
How it was run: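 ELISA read-out of MIG from primary human dermal fibroblasts 24 h post-dosing. Gain or loss of signal fitted bidirectionally, DMSO as baseline.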

[2] = read-out: Matrix Metallopeptidase 1 (MMP1), MMP1 (gene 4312); assay: BSK_hDFCGF_MMP1: BioMAP Diversity Plus: hDFCGF Assay for Matrix Metallopeptidase 1 (MMP1) Biomarker Activity (AID 2283064); conditions: primary human foreskin fibroblasts; actives raise or lower the signal
How it was run: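 hDFCGF primary fibroblasts (human foreskin); chemical added; 24 h; MMP1 by ELISA; bidirectional fit vs DMSO.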

[3] = read-out: Vascular cell adhesion molecule 1 (VCAM1), VCAM1 (gene 7412); assay: BSK_hDFCGF_VCAM1: BioMAP Diversity Plus: hDFCGF Assay for Vascular cell adhesion molecule 1 (VCAM1) Biomarker Activity (AID 2283065); conditions: primary human foreskin fibroblasts; actives raise or lower the signal
How it was run: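 Primary human foreskin fibroblasts (hDFCGF system) were dosed with chemical and VCAM-1 was measured by ELISA 24 h later. Bidirectional curve fitting used DMSO as negative control and activity baseline.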

[4] = read-out: Plasminogen activator inhibitor-1 (PAI1), SERPINE1 (gene 5054); assay: BSK_hDFCGF_PAI1: BioMAP Diversity Plus: hDFCGF Assay for Plasminogen activator inhibitor-1 (PAI1) Biomarker Activity (AID 2283066); conditions: primary human foreskin fibroblasts; actives raise or lower the signal
How it was run: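 Human foreskin fibroblasts in the hDFCGF system were dosed with compound for 24 h; PAI-1 was quantified by ELISA. Bidirectional curve fitting used DMSO as negative control and baseline.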

[5] = read-out: Intercellular Adhesion Molecule 1 (ICAM1), ICAM1 (gene 3383); assay: BSK_KF3CT_ICAM1: BioMAP Diversity Plus: KF3CT Assay for Intercellular Adhesion Molecule 1 (ICAM1) Biomarker Activity (AID 2283067); conditions: primary human keratinocytes with fibroblasts; actives raise or lower the signal
How it was run: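 Human keratinocyte plus foreskin fibroblast primary co-culture was exposed to chemical for 24 h. ICAM-1 was then quantified by ELISA, and the data were fit bidirectionally against DMSO as the negative control and baseline.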

[6] = read-out: Interferon-gamma inducible Protein 10 (IP10), CXCL10 (gene 3627); assay: BSK_KF3CT_IP10: BioMAP Diversity Plus: KF3CT Assay for Interferon-gamma inducible Protein 10 (IP10) Biomarker Activity (AID 2283068); conditions: primary human keratinocytes with fibroblasts; actives raise or lower the signal
How it was run: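 ELISA read-out of IP-10 after 24 h chemical dosing of human skin primary co-culture (keratinocytes, foreskin fibroblasts). Gain or loss of signal relative to DMSO, bidirectional curve fit.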

[7] = BSK_KF3CT_SRB: Viability Assessment in the BioMAP Diversity Plus: KF3CT Assay (AID 2283069); conditions: primary human keratinocytes with fibroblasts;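 further: total protein by sulforhodamine B staining as a cytotoxicity measure; read 24 h after compound addition; fitted for both signal gain and loss against DMSO baseline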
How it was run: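 Keratinocytes co-cultured with foreskin fibroblasts (human primary); chemical added, 24 h; fix 10% TCA, stain 0.1% SRB, A560. Bidirectional fit vs DMSO.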

[8] = read-out: Interleukin-1 alpha (IL1a), IL1A (gene 3552); assay: BSK_KF3CT_IL1a: BioMAP Diversity Plus: KF3CT Assay for Interleukin-1 alpha (IL1a) Biomarker Activity (AID 2283070); conditions: primary human keratinocytes with fibroblasts; actives raise or lower the signal
How it was run: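 Chemicals were dosed onto co-cultured human keratinocytes and foreskin fibroblasts, IL-1a was quantified by ELISA at 24 h, and activity was fitted in both directions relative to DMSO controls.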

[9] = read-out: TIMP metallopeptidase inhibitor 2 (TIMP2), TIMP2 (gene 7077); assay: BSK_KF3CT_TIMP2: BioMAP Diversity Plus: KF3CT Assay for TIMP metallopeptidase inhibitor 2 (TIMP2) Biomarker Activity (AID 2283071); conditions: primary human keratinocytes with fibroblasts; actives raise or lower the signal
How it was run: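 Human primary keratinocyte/foreskin fibroblast co-culture dosed with chemical and sampled at 24 h. TIMP-2 levels quantified by ELISA; bidirectional fitting against DMSO negative control as baseline.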

[10] = read-out: Matrix Metallopeptidase 9 (MMP9), MMP9 (gene 4318); assay: BSK_KF3CT_MMP9: BioMAP Diversity Plus: KF3CT Assay for Matrix Metallopeptidase 9 (MMP9) Biomarker Activity (AID 2283074); conditions: primary human keratinocytes with fibroblasts; actives raise or lower the signal
How it was run: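 Human keratinocyte/foreskin fibroblast co-culture; compound added; 24 h; MMP-9 by ELISA; bidirectional fit vs DMSO baseline.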

[11] = read-out: urokinase plasminogen activator (uPA), PLAU (gene 5328); assay: BSK_KF3CT_uPA: BioMAP Diversity Plus: KF3CT Assay for urokinase plasminogen activator (uPA) Biomarker Activity (AID 2283075); conditions: primary human keratinocytes with fibroblasts; actives raise or lower the signal
How it was run: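 ELISA readout of uPA, analyzed for signal gain or loss relative to DMSO, from a human primary keratinocyte–foreskin fibroblast co-culture measured 24 h after chemical treatment.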

CD40, CD40 (gene 958) = assay: BSK_LPS_CD40: BioMAP Diversity Plus: LPS Assay for CD40 Biomarker Activity (AID 2283076); conditions: primary human HUVEC with PBMC; actives raise or lower the signal
How it was run: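 Primary human umbilical vein endothelial cells co-cultured with peripheral blood mononuclear cells, LPS-stimulated, were dosed with chemical and read 24 h later. CD40 levels were measured by ELISA and fitted bidirectionally against DMSO as negative control and baseline.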

[12] = read-out: E-selectin (Homo sapiens) (UniProt P16581); assay: BSK_LPS_Eselectin: BioMAP Diversity Plus: LPS Assay for Eselectin Biomarker Activity (AID 2283077); conditions: primary human HUVEC with PBMC; actives raise or lower the signal
How it was run: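 Human umbilical vein endothelial cells co-cultured with peripheral blood mononuclear cells under LPS stimulation; E-selectin measured by ELISA 24 h after chemical dosing. Activity fitted bidirectionally against DMSO as negative control and baseline.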

[13] = read-out: Interleukin-8 (IL8), CXCL8 (gene 3576); assay: BSK_LPS_IL8: BioMAP Diversity Plus: LPS Assay for Interleukin-8 (IL8) Biomarker Activity (AID 2283078); conditions: primary human HUVEC with PBMC; actives raise or lower the signal
How it was run: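 Human umbilical vein endothelial cells co-cultured with PBMC were stimulated with LPS; IL-8 levels were measured by ELISA 24 h after chemical dosing. Activity was fitted bidirectionally against DMSO as negative control and baseline.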

[14] = BSK_LPS_SRB: Viability Assessment in the BioMAP Diversity Plus: LPS Assay (AID 2283079); conditions: primary human HUVEC with PBMC;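 further: total protein by sulforhodamine B absorbance as a cytotoxicity measure; measured one day after compound addition; fitted in both directions against DMSO so loss or gain of signal counts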
How it was run: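 Human umbilical vein endothelial cells co-cultured with PBMC (LPS system) were dosed for 24 h. Total protein was stained with 0.1% sulforhodamine B after 10% TCA fixation, read at 560 nm, and fitted bidirectionally against DMSO baseline.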

[15] = read-out: Interleukin-1 alpha (IL1a), IL1A (gene 3552); assay: BSK_LPS_IL1a: BioMAP Diversity Plus: LPS Assay for Interleukin-1 alpha (IL1a) Biomarker Activity (AID 2283080); conditions: primary human HUVEC with PBMC; actives raise or lower the signal
How it was run: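 Human umbilical vein endothelial cells co-cultured with peripheral blood mononuclear cells were LPS-stimulated and exposed to test chemicals for 24 h. IL-1 alpha was quantified by ELISA, with bidirectional curve fitting against DMSO as the negative control and baseline.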

[16] = read-out: Monocyte Chemoattractant Protein-1 (MCP1), CCL2 (gene 6347); assay: BSK_LPS_MCP1: BioMAP Diversity Plus: LPS Assay for Monocyte Chemoattractant Protein-1 (MCP1) Biomarker Activity (AID 2283081); conditions: primary human HUVEC with PBMC; actives raise or lower the signal
How it was run: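 HUVEC plus PBMC co-culture (human primary cells, LPS system) exposed to test chemical for 24 h; MCP-1 measured by ELISA. Bidirectional curve fitting against DMSO baseline; parallel SRB total-protein staining flags overt cytotoxicity.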

[17] = BSK_LPS_PGE2: BioMAP Diversity Plus: LPS Assay for Prostaglandin E2 (PGE2) Biomarker Activity (AID 2283082); conditions: primary human HUVEC with PBMC; actives raise or lower the signal;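 on AC50: secreted prostaglandin E2 measured by ELISA in LPS-stimulated co-culture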
How it was run: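 HUVEC plus PBMC co-culture stimulated with LPS; secreted PGE2 quantified by ELISA 24 h after chemical dosing. Activity fitted bidirectionally against DMSO as negative control and baseline; parallel SRB total-protein staining served as cytotoxicity check.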

[18] = read-out: C-C motif chemokine 2 (Homo sapiens) (UniProt P13500); assay: BSK_KF3CT_MCP1: BioMAP Diversity Plus: KF3CT Assay for Monocyte Chemoattractant Protein 1 (MCP1/CCL2) Biomarker Activity (AID 2283073); conditions: primary human keratinocytes with fibroblasts; actives raise or lower the signal
How it was run: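 Human keratinocyte plus foreskin fibroblast primary co-culture exposed to chemical for 24 h. MCP-1 levels measured by ELISA. Bidirectional curve fitting relative to DMSO negative control as baseline.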

[19] = read-out: Transforming growth factor beta 1 (TGFb1), TGFB1 (gene 7040); assay: BSK_KF3CT_TGFb1: BioMAP Diversity Plus: KF3CT Assay for Transforming growth factor beta 1 (TGFb1) Biomarker Activity (AID 2283072); conditions: primary human keratinocytes with fibroblasts; actives raise or lower the signal
How it was run: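 Human keratinocyte plus foreskin fibroblast primary co-culture, dosed with chemical for 24 h. TGF-b1 quantified by ELISA. Activity fitted bidirectionally against DMSO negative control as baseline.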

Measured: AC50

Chain of E-selectin (Homo sapiens) (P16581 whole entry, looked up): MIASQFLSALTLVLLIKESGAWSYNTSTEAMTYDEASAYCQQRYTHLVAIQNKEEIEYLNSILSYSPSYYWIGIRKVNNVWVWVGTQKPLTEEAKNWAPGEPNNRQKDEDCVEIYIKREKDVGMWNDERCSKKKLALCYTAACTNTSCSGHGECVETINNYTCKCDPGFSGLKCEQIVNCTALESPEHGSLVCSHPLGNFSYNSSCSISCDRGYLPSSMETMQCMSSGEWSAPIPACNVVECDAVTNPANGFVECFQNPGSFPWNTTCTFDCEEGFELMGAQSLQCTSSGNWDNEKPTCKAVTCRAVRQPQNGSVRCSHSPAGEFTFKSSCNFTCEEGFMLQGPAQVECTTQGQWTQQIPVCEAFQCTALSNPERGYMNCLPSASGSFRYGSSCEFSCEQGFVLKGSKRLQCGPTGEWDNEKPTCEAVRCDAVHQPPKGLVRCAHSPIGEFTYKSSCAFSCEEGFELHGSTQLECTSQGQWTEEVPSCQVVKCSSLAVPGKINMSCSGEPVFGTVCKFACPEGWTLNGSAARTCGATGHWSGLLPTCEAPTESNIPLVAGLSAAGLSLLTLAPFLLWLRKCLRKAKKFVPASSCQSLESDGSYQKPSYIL

CC[C@H](C)[C@@H](C(=O)O)n1sc2ccccc2c1=O
active: [15] 25.9 µM | [17] 32.2 µM
not listed: [18] | [19]
inactive: all other assays above

CCCCCCCCCCCCCCCS(=O)(=O)Oc1ccccc1
not listed: [19]
inactive: all other assays above

COCC(C)OCC(C)O (stereo not drawn)
not listed: [5] | [15]
inactive: all other assays above

c1ccc2c(c1)ccc1ccccc12
not listed: [15] | [18] | [19]
inactive: all other assays above

c1ccc2cc3c(ccc4ccccc43)cc2c1
not listed: [15] | [18] | [19]
inactive: all other assays above

C=C(C)C(=O)OCCC(F)(F)C(F)(F)C(F)(F)C(F)(F)C(F)(F)C(F)(F)F
not listed: [5]
inactive: all other assays above
